Data on seven molecules can be found in PubChem BioAssay.

“And” between values parts separate entries of the source, which are not always exact repeats. Equal entries are not always repeated. For some of these results: Potency and affinity values are given separately. The source made the active and inactive calls. Unless noted, the rule behind the calls is not given here.

The nature of assay [1]: compounds altering circadian rhythm period length – cell-based, LOPAC library, luminescence reporter (AID 2774).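 Note: values are relative to mean of DMSO wells on each plate.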 The conditions noted are these: circadian reporter cells, at 7 µM, actives lie on both sides.
The subject of assay [2] is Hepatitis C virus NS3 helicase. Nature of the assay: blockers of NS3h binding to ssDNA – biochemical, fluorescence polarization, LOPAC1280 library, primary screen (AID 687035; in the data active = inhibition above about 37%). The settings on record: Purified HCV NS3 helicase, Cy5-dT15 ssDNA binding fluorescence polarization; stronger effect = higher value; concentration not given here.
Assay [3] is described as follows: compounds altering Cy5-DNA-NS3h complex signal – biochemical, LOPAC1280, artefact control for HCV NS3 helicase inhibitor project (AID 687037). The conditions noted are these: Cy5-DNA-NS3h complex fluorescence interference counterscreen. Background: A counterscreen serves to expose hits that act by an unwanted route or on another target.
For assay [4], the system named is Aerobactin synthetase IucA (Klebsiella pneumoniae). Nature of the assay: inhibition of K. pneumoniae IucA enzyme – biochemical, Tocris library, absorbance (AID 1345561).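 Note: 100% = enzyme without compound and 0% = no enzyme.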 The conditions noted are these: purified IucA enzyme assay, absorbance (OD) read-out; stronger effect = lower value;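 tested at 8 µM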.
Assay [5] deals with Aerobactin synthetase IucA (Klebsiella pneumoniae, hypervirulent). Nature of the assay: biochemical IucA inhibition screen of LOPAC library by absorbance (AID 1346212).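 Note: 100% = no compound wells and 0% = no enzyme wells.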 The conditions noted are these: IucA enzyme assay, absorbance (OD) readout; stronger effect = lower value;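 tested at 8 µM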.
The nature of assay [6]: viability loss with induced miR-34 in A549 – imaging, A549 dox-inducible miR-34, nuclei and caspase counts, primary screen (AID 1347080;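 active = compounds whose cell count with miR-34 switched on is under 0.7 times the count with it off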). The conditions noted are these: A549 miR-34 inducible, Hoechst nuclei count, 48 h.
Assay [7] in a line: galactose survival enhancers in mitochondrial complex I cybrids – cell-based, galactose medium, ATP luminescence, primary screen (AID 1645843;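 active = z-score of at least 1.8 in each of two replicates, scored against plate mean and spread of sample wells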;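 note: positive z means more ATP and so rescue of galactose-driven cybrid death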). The conditions noted are these: complex I mutant cybrid cells, 72 h, stronger effect = higher value.
Assay [8] in a line: blockers of cellular phospholipid synthesis – cell-based, LOPAC library, screen 4, primary screen (AID 1347384). The settings on record: animal cells, phospholipid biosynthesis inhibition screen; at 10 µM.
The nature of assay [9]: compounds altering viability of human ES cells (AID 493140).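 Note: cells exposed to compounds for four days before counting.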 The settings on record: human embryonic stem cell survival screen; stronger effect = higher value.
Assay [10] in a line: P. berghei load reduction in hepatocytes – cell-based, HepG2, luciferase luminescence, HepG2 viability, primary screen (AID 624349; in the data active = parasite load remaining mostly below about 12%, no sharp cut-off; inactive = mostly above about 10%;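 note: 100% = mean of DMSO negative control wells on the same plate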). The conditions noted are these: P. berghei liver stage in HepG2, luciferase luminescence, concentration not given here; parasite load remaining: stronger effect = lower value; viability: measured here: HepG2 viability without parasites.
A short description of assay [11]: EMT-state selective cytotoxicity in co-culture – imaging, PC-3E GFP, TEM4-18 mCherry, primary screen (AID 1345086;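 active = compounds killing one labelled cell type while sparing the other, by normalised counts and ratio limits, not self-fluorescent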;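 for all read-outs here: cells exposed to compound for 72 h before imaging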;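 for red/green cell ratio (normalised): normalised mesenchymal count divided by normalised epithelial count so high means epithelial killing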). The settings on record: PC-3E GFP / TEM4-18 mCherry co-culture, imaging cell counts, at 1 µM; for red/green cell ratio (normalised): actives lie on both sides.
The nature of assay [12]: yeast 75Q aggregation reduction – 75Q-TubU reporter (AID 1593). The conditions noted are these: Yeast 75Q polyglutamine aggregation reporter.
Assay [13] can be described thus: restoration of touch response, mutant HTT neurons – whole organism, C. elegans mechanosensory neurons, N-terminal huntingtin (AID 1599). The settings on record: C. elegans polyQ-huntingtin mechanosensory neurons, stronger effect = higher value.
Assay [14] can be described thus: blockers of cytochrome c efflux from mitochondria – biochemical, purified mitochondria (AID 1603).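 Note: mouse liver mitochondria challenged with calcium chloride; signal normalized to the plate average as 100%.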 The settings on record: stronger effect = lower value.
A short description of assay [15]: polyglutamine aggregate formation blockers (AID 1604). The conditions noted are these: polyglutamine-induced protein aggregation inhibition assay; stronger effect = higher value; tested at 2.5 µM.
Assay [16] can be described thus: glutamate transport activators, MN-1 cells, MN-1 cell line (AID 1612).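 Note: tested at 1 µM final; 0% = mean of DMSO vehicle wells on each plate; positive means more glutamate uptake than control and negative means less.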 The conditions noted are these: MN-1 motor neuron cells, stronger effect = higher value.
A short description of assay [17]: 75Q-TubH aggregate inhibition, S. cerevisiae, yeast (AID 1616). The settings on record: S. cerevisiae 75Q-TubH polyglutamine aggregation suppression; stronger effect = higher value.
Setting [18] is: measured here: relative caspase fold change +Dox/-Dox.
[19] abbreviates: measured here: total cells with miR-34 induction, stronger effect = lower value.
Where [20] appears, read: measured here: total cells without miR-34 induction.
Where [21] appears, read: measured here: epithelial PC-3E GFP cell survival.
The mark [22] stands for this setting: measured here: mesenchymal TEM4-18 mCherry cell survival.

Broadly, the inhibition is the change of the read-out against control, counted positive when it falls. One may read the remaining activity as the signal under treatment as a percentage of the control signal. As for `CCCN1CCO[C@@H]2c3cc(O)ccc3OC[C@H]21`, the period change in assay [1] is -0.065 hour (inactive) and 0.1 hour (inactive). Moreover, the inhibition in [2] was -4% (inactive) and -2% (inactive). Also, in assay [3], the fluorescence ratio (interference) was 1 (inactive). Besides, the remaining activity was 109% (inactive) in assay [4] and 102% (inactive) in assay [5]. The fold change in assay [6] (stronger effect = lower value) was 0.978 (inactive) and 0.932 (inactive); in assay [6] (setting [18]), 1.67 and 0.977. Moreover, the cell count in assay [6] (setting [19]) is 9750 and 8460; in assay [6] (setting [20]), 9980 and 9070. The z-score in assay [7] was 0.53 (inactive) and -0.06 (inactive).
In the case of `CCOC(=O)c1ncn2c1[C@@H]1CCCN1C(=O)c1cc(OC)ccc1-2`, the period change in assay [1] is -0.11 h (inactive). Further, the inhibition in assay [2] is 0% (inactive). The fluorescence ratio (interference) in assay [3] is 1 (inactive). In addition, the remaining activity in assay [4] is 125% (inactive); in [5], 110% (inactive). In addition, the fold change in assay [6] (stronger effect = lower value) is 1.04 (inactive) and 0.964 (inactive); in assay [6] (setting [18]), 0.593 and 0.443. Besides, the cell count is 9220 and 8750 in [6] (setting [19]); 8880 and 9080 in [6] (setting [20]). For the same molecule, the result in assay [8] was inactive. The z-score in [7] was 0.505 (inactive) and 0.115 (inactive).
As to `O=C(Cc1ccc(Cl)c(Cl)c1)N1CCCCC1CN1CCCC1` (stereo not drawn), the period change in [1] is -0.135 h (inactive). In assay [2], the inhibition was -2% (inactive). The fluorescence ratio (interference) in assay [3] is 0.9 (inactive). Also, the remaining activity is 106% (inactive) in assay [4] and 90.2% (inactive) in [5]. Further, the fold change in assay [6] (stronger effect = lower value) is 1.01 (inactive) and 0.956 (inactive); in [6] (setting [18]), 1.27 and 0.734. Further, the cell count in [6] (setting [19]) was 9780 and 8020; in assay [6] (setting [20]), 9720 and 8380. Besides, in assay [8], the call was inactive. Besides, in [7], the z-score was 0.175 (inactive) and -0.475 (inactive).
For orientation: viability means a read-out of living cells in per cent, often relative to untreated cells. Take `COc1cc2c(c(OC)c1OC)-c1ccc(O)c(=O)cc1C(N)CC2` (stereo not drawn): the survival in [9] was 6 (inactive). Besides, in [10], the parasite load remaining is 59.8% (inactive) and the viability was 94.7%. Also, the red/green cell ratio (normalised) in assay [11] is 0.78 (inactive). Further, the normalised cell number in assay [11] (setting [21]) turned out to be 1.21. Further, the normalised cell number in assay [11] (setting [22]) worked out at 0.95.
As for `CCCCCCCCCCNCCC` (tested in a mixture with another compound), the parasite load remaining in assay [10] was 23% (inactive). Further, in assay [10], the viability was found to be 92.6%. For the same molecule, the red/green cell ratio (normalised) in assay [11] (counts scaled to control wells, 1 = unselective) was 0.92 (inactive). The values for the normalised cell number in assay [11] (setting [21]) and in assay [11] (setting [22]) were 1.01 and 0.93, respectively. For the same molecule, the fold change is 0.945 (inactive) in assay [6] (stronger effect = lower value, cell number ratio, induced over uninduced) and 1.32 in assay [6] (setting [18]). Besides, the results for the cell count in [6] (setting [19]) and in assay [6] (setting [20]) were 11300 and 11900, respectively.
`CC(C)(C)c1o[nH]c(=O)c1CC(N)C(=O)O` (stereo not drawn): in assay [1], the period change is -0.635 h (inactive). For the same molecule, the inhibition in assay [2] was -1% (inactive). The fluorescence ratio (interference) in assay [3] is 1 (inactive). Further, the remaining activity is 108% (inactive) in assay [4] and 110% (inactive) in assay [5]. Also, the fold change in assay [6] (stronger effect = lower value) was 1 (inactive) and 0.891 (inactive); in assay [6] (setting [18]) it was 1.8 and 0.776. Besides, the cell count was 10700 and 8780 in assay [6] (setting [19]); 10700 and 9850 in [6] (setting [20]). The molecule was classed as inactive in assay [8]. Moreover, the z-score in assay [7] is -0.285 (inactive) and -0.155 (inactive).
`C[C@]12CCC(=O)C=C1CCC1C2CC[C@@]2(C)C1CC[C@@H]2O` (stereo partly drawn) registered a score in [12] of -1.11. In addition, in assay [13], the rescue above control was 4.25. In addition, the cytochrome c release ratio in assay [14] worked out at 1.03. Also, in assay [15], the inhibition of aggregation was -1.96%. Also, in assay [16], the glutamate uptake change worked out at 18.8%. In assay [17], this molecule registered an aggregation suppression score of -0.43. Further, the parasite load remaining in assay [10] is 68.4% (inactive). For the same molecule, the viability in assay [10] was found to be 110%. The red/green cell ratio (normalised) in assay [11] was 1.12 (inactive). In addition, the normalised cell number is 0.76 in assay [11] (setting [21]) and 0.85 in assay [11] (setting [22]). Further, the fold change was 0.943 (inactive) in [6] (stronger effect = lower value) and 2.07 in assay [6] (setting [18]). Also, the cell count came to 10700 in assay [6] (setting [19]) and 11300 in [6] (setting [20]).
